Screening results deposited in PubChem BioAssay by National Center for Advancing Translational Sciences (NCATS).
Compounds with a hit are over-represented: about 19% of the library has one in this group of screens.
TDP1 cell CPT = growth inhibition of DT40 Tdp1-/-;hTDP1 cells with camptothecin (screen for TDP1 inhibitors). 12% of 420,000 active. chicken DT40 Tdp1-/-;hTDP1 cells + 20 nM CPT, ATP luminescence, 48 h. AID 686979. Potency, µM (series often up to 46.2 µM), inactives show at the top dose activity change, negative = growth inhibition, usual class: inhibitors; also: potency is read from the fitted curve at half-maximal effect; % is scaled to controls: 0 for no effect and ±100 for the full control effect; nearly all actives have a fitted effect of over 55% in size
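Cell growth measured by CellTiter-Glo luminescence after a minimum 48 h, 37 C compound exposure with 20 nM CPT in Tdp1-knockout DT40 cells stably expressing hTDP1, seeded 400/well; qHTS titration format.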
TDP1 cell noCPT = qHTS for Inhibitors of human tyrosyl-DNA phosphodiesterase 1 (TDP1): qHTS in cells in absence of CPT | 15% of 420,000 active | AID 686978, 2013 | DT40 Tdp1-/- hTDP1 cells, no CPT, ATP luminescence, 48 h | Potency, µM (titrated, usually from 46.2 µM), inactives show at the top dose activity change, negative = growth inhibition, hits mostly inhibitors; also: potency is read from the fitted curve at half-maximal effect; % is scaled to controls: 0 for no effect and ±100 for the full control effect; nearly all actives have a fitted effect of over 55% in size
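Chicken DT40 Tdp1-/- cells stably complemented with human TDP1 were seeded at 400 cells/well with DMSO in place of 20 nM camptothecin. After compound pinning, cells grew at least 48 hr at 37 °C; viability read by CellTiter-Glo luminescence.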
TGFb inhibitor = blocks TGF-b signaling; HepG2 CAGA-GFP TGF-b/SMAD3 reporter, GFP fluorescence, 18 h; TGF-beta stimulated, 500 pg/mL final; Potency, µM (highest dose often 46.1 µM), for the others: at the highest dose activity, negative = inhibition, actives largely listed as inhibitors; 1.2% of 410,000 active; AID 588855; also: potency is read from the fitted curve at half-maximal effect; % is scaled to controls: 0 for no effect and ±100 for the full control effect; nearly all actives have a fitted effect of over 65% in size
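Inhibition of TGF-beta-driven CAGA-GFP reporter expression in HEPG2 cells is measured by cellular GFP fluorescence after 18 h stimulation with 500 pg/mL recombinant TGF-beta in 1% FBS medium at 37 degrees C.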
HepG2 tox = HepG2 cytotoxicity, counter-screen for TGF-b inhibitors | HepG2 CAGA-GFP viability, ATP luminescence, 18 h | AID 588856 | Potency, µM (doses to about 46.1 µM), for the others: at the highest dose activity change, negative = cytotoxicity, most hits filed as cytotoxic | 0.76% of 410,000 active; also: potency is read from the fitted curve at half-maximal effect
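HepG2 CAGA-GFP cells (1000/well, DMEM with 1% FBS) received compound, then TGF-beta at 500 pg/mL final, and were incubated 18 hours at 37 degrees C. Viability was read by CellTiter-Glo luminescence. Media-only wells were set as complete cell-killing and DMSO as no toxicity.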
IL1B secr inh = blocks inflammasome-driven IL-1 beta release; THP-1 LPS/ATP IL-1B secretion, AlphaLISA, 16 h; active compounds read low; activity change, % at 57.5 µM; 4.7% of 360,000 active; in the data active = activity change below about -50%; inconclusive = mostly about -30% to -49%; also: % is scaled to controls: 0 for no effect and ±100 for the full control effect
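Secreted IL-1B measured by AlphaLISA bead assay after 16 h compound exposure of THP-1 cells; compounds (final up to 57.5 uM) added 1 h before LPS (250 ng/mL) and ATP (1.25 mM) stimulation; lower signal means less secretion.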
TDP1 inh = blocks human tyrosyl-DNA phosphodiesterase 1; recombinant TDP1, AlphaScreen DNA substrate cleavage; Potency, µM (series often up to 130 µM), without a hit: at the top dose activity change, negative = inhibition, actives largely listed as inhibitors; Q9NUW8; 0.28% of 350,000 active; also: potency is read from the fitted curve at half-maximal effect; % is scaled to controls: 0 for no effect and ±100 for the full control effect; nearly all actives have a fitted effect of over 40% in size
Target sequence (Q9NUW8 whole entry, looked up): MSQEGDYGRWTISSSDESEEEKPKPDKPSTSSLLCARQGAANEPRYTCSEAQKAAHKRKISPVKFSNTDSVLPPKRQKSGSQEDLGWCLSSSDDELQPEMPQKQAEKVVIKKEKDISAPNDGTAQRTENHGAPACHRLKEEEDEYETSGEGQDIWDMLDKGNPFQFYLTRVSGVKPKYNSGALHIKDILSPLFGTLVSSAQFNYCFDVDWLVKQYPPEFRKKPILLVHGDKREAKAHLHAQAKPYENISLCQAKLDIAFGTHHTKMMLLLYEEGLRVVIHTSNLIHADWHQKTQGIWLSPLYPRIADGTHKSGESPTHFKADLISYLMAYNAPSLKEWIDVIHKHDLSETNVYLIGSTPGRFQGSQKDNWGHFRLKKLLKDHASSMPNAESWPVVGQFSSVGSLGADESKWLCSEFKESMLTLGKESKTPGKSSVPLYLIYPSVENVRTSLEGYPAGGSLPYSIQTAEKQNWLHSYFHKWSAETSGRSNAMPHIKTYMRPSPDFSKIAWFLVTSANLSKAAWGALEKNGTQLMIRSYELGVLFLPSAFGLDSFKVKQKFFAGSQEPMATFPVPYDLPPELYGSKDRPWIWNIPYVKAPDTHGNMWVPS
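Here, a 5' biotin and 3' phosphotyrosine-FITC DNA oligonucleotide reports Tdp1 activity: intact substrate bridges AlphaScreen beads, while cleavage leaves a 3' phosphate and drops signal. All incubations at room temperature.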
Starred values were filed as active, the others as inactive; i = inactive; u = inconclusive; x = no result given; [ ] = another dose, or the depositor's remark. Unless noted, calls follow the shape of the dose curve; as a rule, active = well fitted curve in the direction sought with a large enough effect; inconclusive = small, poorly fitted or top-dose-only effect, or another doubt; inactive = no such curve, though single readings can be large; an effect the other way counts as inactive or inconclusive.

SMILES	TDP1 cell CPT	TDP1 cell noCPT	TGFb inhibitor	HepG2 tox	IL1B secr inh	TDP1 inh
Cc1nc2ccccn2c1C(=O)N/N=C/c1ccc([N+](=O)[O-])o1	2.91µM*	5.8µM*	-20.4%	-18.4%	28.5	u
COC(=O)[C@@]12C[C@@H](CC(=O)NCc3ccc(C)o3)C(=O)N(Cc3ccc4c(c3)OCO4)C1=CCC(C)(C)C2	20.6µM*	11.6µM*	x	x	u	x
COCCN(Cc1cc2cc(C)ccc2n2nnnc12)C(=S)Nc1ccc(C)cc1	18.4µM*	23.1µM*	1.0%	9.2%	-7.5	2.6%
Fc1ccc(Nc2c(-c3c[nH]c4ccccc34)nc3ccccn23)cc1	16.4µM*	20.6µM*	-6.2%	-32.0%	x	11.8%
CN(C#N)c1nc(N2CCOCC2)nc(N2CCOCC2)n1	u	u	0.4%	-4.1%	-0.4	x
COc1ccc2[nH]c(C(=O)NCCN3CCCCC3)cc2c1	18.6%	3.1%	-8.5%	7.94µM*	21.4	x
O=C(OCCC12CC3CC(CC(C3)C1)C2)c1ccc(NCc2cc(O)ccc2O)cc1	1.84µM*	2.06µM*	u	-89.8%	-120.6*	x
COc1ccc(Cn2nnnc2CN(Cc2cc3cc(C)ccc3[nH]c2=O)C2CCCC2)cc1	11.6µM*	11.2µM*	-16.0%	-9.6%	-61.2*	6.2%
COC(=O)CNc1nc(-c2ccncc2)nc2ccccc12	-12.0%	u	0.0%	17.4%	50.8	4.0%
FC(F)(F)c1ccc(N/N=C/c2cccnc2)nc1	-23.1%	u	-11.9%	-21.3%	-96.7*	x
CCOC(=O)NC(=O)/C(C#N)=N\Nc1cccc(Cl)c1	23.1µM*	20.6µM*	-17.6%	-30.1%	3.0	6.8%
Cc1ccc(NC(=O)C2CCN(S(=O)(=O)c3ccc4ccccc4c3)CC2)nc1	1.3%	u	-9.1%	-25.0%	-9.6	0.1%
COc1ccc(OC)c(NC(=O)C2CCCN(S(=O)(=O)c3ccc4[nH]c(=O)ccc4c3)C2)c1 (centres undefined)	u	23.1µM*	-18.5%	-25.7%	x	-5.1%
CCS(=O)(=O)N1CC(=O)N(c2ccc(Cl)cc2C)C(C)(C(=O)NC2CCCCCC2)C1 (centres undefined)	u	u	0.0%	-5.3%	x	-2.5%
CC(=O)Oc1ccc(OC(C)=O)c(SCCCCCCl)c1	2.06µM*	2.91µM*	u	24.2%	-62.9*	-13.2%
COc1ccc(C(=O)NNC(=O)c2cc3ccccc3cc2O)cc1	u	13µM*	-13.8%	30.8%	139.6	x
COc1ccc(C(=O)Nc2ccccc2C(=O)N/N=C/c2cccc3ccccc23)cc1	20.6µM*	16.4µM*	0.0%	-96.7%	37.2	4.0%
Cc1cccc(NC(=O)N2CCC(N3CCN(Cc4ccccc4)C(=O)C3=O)CC2)c1C	-21.3%	12.4%	-8.1%	1.8%	x	7.4%
CC(=O)N1CCN(c2ccc(NC(=O)c3ccc(Cl)cc3)cc2)CC1	4.5%	-17.9%	-21.3%	-24.6%	-2.6	x
CN(C)c1ncc2nc(-c3cc(F)cc(F)c3)c(=O)n(C3CC3)c2n1	-1.8%	5.6%	x	x	x	x
COc1cccc(CNC(=O)C(=O)NCC(c2ccco2)S(=O)(=O)c2ccccc2)c1 (centres undefined)	-27.0%	u	0.0%	-18.7%	x	2.6%
CN(C)c1ccc(/C=C/c2ccnc3ccccc23)cc1Br	8.91µM*	7.08µM*	u	-39.3%	x	x
CCO/C=C/C(O)(CNC(=O)c1ccc(C(C)(C)C)cc1)C(F)(F)F (centres undefined)	u	16.4µM*	0.6%	-34.1%	-1.6	0.0%
COC(=O)C(c1ccc(OC)c(OC)c1)C1c2ccccc2C=C(C)N1C(=O)OC (centres undefined)	x	x	x	x	x	5.0%
COc1ccccc1N1CCN(C(=O)Cn2c(=O)n3nc(-c4cccc(C)c4)nc3c3ccccc32)CC1	u	u	0.7%	-0.4%	x	2.6%
SMILES	TDP1 cell CPT	TDP1 cell noCPT	TGFb inhibitor	HepG2 tox	IL1B secr inh	TDP1 inh
Cc1ccc(NC(=O)CSCC(=O)Nc2ccccc2N2CCCCC2)cc1	u	u	u	-0.6%	-62.9*	-4.7%
COc1cccc(NS(=O)(=O)c2ccc(-n3cccn3)cc2)c1	u	5.8µM*	-27.9%	1.6%	-15.6	0.7%
COc1ccc(OC)c(NC(=O)/C=C/c2ccccc2[N+](=O)[O-])c1	-10.9%	u	-7.1%	-47.6%	-26.4	0.0%
Cc1ccc(/C=C/C(=O)N2CCN(S(=O)(=O)/C=C/c3ccccc3)CC2)o1	2.3%	-1.5%	-8.3%	8.3%	8.0	3.1%
CC1CCCC(NC(=O)C2CCN(S(=O)(=O)N3CCCCCC3)CC2)C1C (centres undefined)	u	23.1µM*	2.9%	11.5%	-3.7	-2.6%
CCCCCC(=O)Nc1ccc(C(=O)COC(=O)c2ccccn2)cc1	u	-2.5%	-12.9%	8.3%	14.2	-11.9%[0.505 µM]
CSc1ccc(/C=C2\C=Cc3ccccc32)cc1	4.8%	u	4.2%	1.2%	x	x
COc1ccc(NC(=S)Nc2ccc3nc(C)c(C)nc3c2)cc1	-15.6%	-25.0%	0.1%	1.7%	38.2	3.2%
COc1ccc2c(C)c(CC(=O)NCCc3ccccc3)c(=O)oc2c1OC	-0.2%	-13.8%	-4.7%	1.3%	x	-4.9%
Cc1ccc2nc(-c3c[nH]c4ccccc34)c(Nc3ccccc3)n2c1	16.4µM*	u	30.2%	-18.8%	x	4.5%
Cc1ccccc1CCNC(=O)c1cc(C2CC2)nc2c1cnn2C(C)C	20.6µM*	u	u	-3.5%	-23.7	-6.3%
C#CCOCCOCCOCCNc1nc(N2CCN(C(=O)Cn3cc(CCO)nn3)CC2)nc(N2CCN(C(=O)Cn3cc(CC(C)O)nn3)CC2)n1 (centres undefined)	-2.9%	-9.4%	2.9%	-10.2%	-3.4	x
O=C(Nc1ccc2c(c1)OCO2)C1Cc2c(-c3ccc4c(c3)OCO4)ccnc2O1 (centres undefined)	6.51µM*	6.51µM*	u	-41.9%	-2.3	x
Cc1c(Cl)cccc1NC(=O)Cn1nnc(-c2nc(-c3ccccc3)no2)c1N	12.7%	5.0%	x	-0.4%	x	2.8%
Cc1ccc(OCC(O)CNCc2ccccc2)cc1C (centres undefined)	u	u	-10.3%	-33.2%	u	-1.2%
